Values joined by “and” are separate entries in the source; they are usually repeats but may differ in a detail not shown here. Identical values can stand only once. The campaign covered roughly 5,500 compounds. About 2,000 (36%) were called active. Not shown: some 18% with an inconclusive outcome. This is one part of the list. Values without a mark were called inactive. Rule as the data show it: active = normalized growth mostly below about 0.91 (no sharp cut-off); inconclusive = no clear call, values can overlap the other calls; inactive = mostly above about 0.92.
Assay: chemical genetic growth profiling, strain panel (AID 1159580);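 also: tested at 20 µM; growth read once vehicle control cultures reached saturation at 30 °C; 1 = growth at the plate median or of vehicle wells; lower values mean less growth of the strain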
Details: S. cerevisiae deletion strains, growth OD

## CNCCC(Oc1ccc(C(F)(F)F)cc1)c1ccccc1 (stereo unspecified)
Locus YAL013W, strain DEP1, stronger effect = lower value
  normalized growth: 1 and 1.01
Locus YAL021C, strain ccr4, stronger effect = lower value
  normalized growth: 0.994
Locus YAL026C, strain drs2, stronger effect = lower value
  normalized growth: 0.991
Locus YAL030W, strain snc1, stronger effect = lower value
  normalized growth: 0.987
Locus YAL040C, strain CLN3, stronger effect = lower value
  normalized growth: 1.01
Locus YBL061C, strain skt5, stronger effect = lower value
  normalized growth: 0.986
Locus YBR009C, strain hhf1, stronger effect = lower value
  normalized growth: 0.99
Locus YBR021W, strain FUR4, stronger effect = lower value
  normalized growth: 0.967
Locus YBR023C, strain chs3, stronger effect = lower value
  normalized growth: 0.986
Locus YBR171W, strain sec66, stronger effect = lower value
  normalized growth: 0.991
Locus YBR229C, strain ROT2, stronger effect = lower value
  normalized growth: 1.01
Locus YBR231C, strain swc5, stronger effect = lower value
  normalized growth: 0.986
Locus YBR279W, strain paf1, stronger effect = lower value
  normalized growth: 0.985
Locus YCL011C, strain gbp2, stronger effect = lower value
  normalized growth: 0.991
Locus YCL016C, strain dcc1, stronger effect = lower value
  normalized growth: 0.995
Locus YCL029C, strain bik1, stronger effect = lower value
  normalized growth: 0.99
Locus YCL061C, strain MRC1 (second series), stronger effect = lower value
  normalized growth: 0.983
Locus YCL061C, strain MRC1, stronger effect = lower value
  normalized growth: 0.985
Locus YCL069W, strain vba3, stronger effect = lower value
  normalized growth: 0.998
Locus YCR088W, strain abp1, stronger effect = lower value
  normalized growth: 0.995
Locus YDL005C, strain med2, stronger effect = lower value
  normalized growth: 0.99
Locus YDL035C, strain GPR1, stronger effect = lower value
  normalized growth: 0.987
Locus YDL040C, strain nat1, stronger effect = lower value
  normalized growth: 0.985
Locus YDL074C, strain BRE1, stronger effect = lower value
  normalized growth: 0.993
Locus YDL101C, strain DUN1, stronger effect = lower value
  normalized growth: 1.02
Locus YDL134C, strain PPH21, stronger effect = lower value
  normalized growth: 1.01
Locus YDL185W, strain tfp1, stronger effect = lower value
  normalized growth: 1
Locus YDL192W, strain arf1, stronger effect = lower value
  normalized growth: 1
Locus YDR001C, strain nth1, stronger effect = lower value
  normalized growth: 0.998
Locus YDR069C, strain doa4, stronger effect = lower value
  normalized growth: 0.944
Locus YDR101C, strain arx1, stronger effect = lower value
  normalized growth: 0.987
Locus YDR137W, strain rgp1, stronger effect = lower value
  normalized growth: 1.2 [resistant] (active)
Locus YDR150W, strain NUM1, stronger effect = lower value
  normalized growth: 1.01
Locus YDR159W, strain sac3, stronger effect = lower value
  normalized growth: 1
Locus YDR162C, strain NBP2, stronger effect = lower value
  normalized growth: 0.992
Locus YDR195W, strain ref2
  normalized growth: 0.995
Locus YDR297W, strain sur2, stronger effect = lower value
  normalized growth: 0.995
Locus YDR318W, strain mcm21, stronger effect = lower value
  normalized growth: 0.996
Locus YDR334W, strain swr1, stronger effect = lower value
  normalized growth: 0.987
Locus YDR335W, strain msn5, stronger effect = lower value
  normalized growth: 1
Locus YDR363W, strain ESC2, stronger effect = lower value
  normalized growth: 1.02
Locus YDR388W, stronger effect = lower value
  normalized growth: 0.93
Locus YDR392W, strain spt3, stronger effect = lower value
  normalized growth: 0.996
Locus YDR502C, strain sam2, stronger effect = lower value
  normalized growth: 0.991
Locus YEL003W, strain gim4, stronger effect = lower value
  normalized growth: 0.999
Locus YEL037C, strain rad23, stronger effect = lower value
  normalized growth: 0.993
Locus YEL061C, strain CIN8 (second series), stronger effect = lower value
  normalized growth: 0.998
Locus YEL061C, strain CIN8, stronger effect = lower value
  normalized growth: 1.01
Locus YER002W, strain NOP16, stronger effect = lower value
  normalized growth: 1
Locus YER015W, strain faa2, stronger effect = lower value
  normalized growth: 0.997
Locus YER016W, strain bim1, stronger effect = lower value
  normalized growth: 0.992
Locus YER110C, stronger effect = lower value
  normalized growth: 0.994
Locus YER111C, strain swi4, stronger effect = lower value
  normalized growth: 0.981
Locus YER155C, strain BEM2 (second series), stronger effect = lower value
  normalized growth: 1.01
Locus YER155C, strain BEM2, stronger effect = lower value
  normalized growth: 1.01
Locus YER167W, strain BCK2, stronger effect = lower value
  normalized growth: 1.01
Locus YFR010W, strain ubp6, stronger effect = lower value
  normalized growth: 0.972
Locus YGL078C, strain dbp3, stronger effect = lower value
  normalized growth: 0.99
Locus YGL086W, strain mad1, stronger effect = lower value
  normalized growth: 1
Locus YGL167C, strain pmr1, stronger effect = lower value
  normalized growth: 0.987
Locus YGL173C, strain kem1, stronger effect = lower value
  normalized growth: 0.982
Locus YGL227W, strain vid30, stronger effect = lower value
  normalized growth: 0.982
Locus YGL240W, strain doc1, stronger effect = lower value
  normalized growth: 0.975
Locus YGL248W, strain PDE1, stronger effect = lower value
  normalized growth: 1.02
Locus YGL253W, strain hxk2, stronger effect = lower value
  normalized growth: 0.977
Locus YGR078C, strain PAC10, stronger effect = lower value
  normalized growth: 0.948 and 0.983
Locus YGR135W, strain pre9, stronger effect = lower value
  normalized growth: 0.986
Locus YGR229C, strain SMI1, stronger effect = lower value
  normalized growth: 0.949
Locus YGR252W, strain gcn5, stronger effect = lower value
  normalized growth: 0.923
Locus YHR013C, strain ard1, stronger effect = lower value
  normalized growth: 0.922
Locus YHR027C, strain rpn1, stronger effect = lower value
  normalized growth: 0.991
Locus YHR030C, strain SLT2, stronger effect = lower value
  normalized growth: 1.01 and 1
Locus YHR079C, strain IRE1 (second series), stronger effect = lower value
  normalized growth: 0.997
Locus YHR079C, strain IRE1, stronger effect = lower value
  normalized growth: 1.03
Locus YHR094C, strain hxt1, stronger effect = lower value
  normalized growth: 1
Locus YHR129C, strain ARP1, stronger effect = lower value
  normalized growth: 1.02
Locus YHR142W, strain chs7, stronger effect = lower value
  normalized growth: 0.992
Locus YHR200W, strain rpn10, stronger effect = lower value
  normalized growth: 0.993
Locus YIL066C, strain RNR3, stronger effect = lower value
  normalized growth: 1.01
Locus YIL073C, strain SPO22, stronger effect = lower value
  normalized growth: 1.25
Locus YIL125W, strain kgd1, stronger effect = lower value
  normalized growth: 0.997
Locus YIR030C, strain dcg1, stronger effect = lower value
  normalized growth: 1
Locus YJL092W, strain hpr5, stronger effect = lower value
  normalized growth: 0.986
Locus YJL095W, strain BCK1 (second series), stronger effect = lower value
  normalized growth: 0.992
Locus YJL095W, strain BCK1, stronger effect = lower value
  normalized growth: 0.99 and 0.988
Locus YJL115W, strain asf1, stronger effect = lower value
  normalized growth: 0.993
Locus YJL129C, strain trk1, stronger effect = lower value
  normalized growth: 1.01
Locus YJL134W, strain LCB3, stronger effect = lower value
  normalized growth: 1
Locus YJL154C, strain vps35, stronger effect = lower value
  normalized growth: 1.01
Locus YJL164C, strain tpk1, stronger effect = lower value
  normalized growth: 0.987
Locus YJL166W, strain qcr8, stronger effect = lower value
  normalized growth: 0.99
Locus YJL168C, strain set2, stronger effect = lower value
  normalized growth: 0.993
Locus YJL187C, strain SWE1 (second series), stronger effect = lower value
  normalized growth: 1.02
Locus YJL187C, strain SWE1, stronger effect = lower value
  normalized growth: 0.986
Locus YJR043C, strain POL32, stronger effect = lower value
  normalized growth: 1
Locus YJR066W, strain TOR1, stronger effect = lower value
  normalized growth: 0.988
